IMPase cell inh = qHTS Assay for Identifying the Cell-Membrane Permeable IMPase Inhibitors; CHO-M1 cells, IP1 accumulation, HTRF TR-FRET ratio; 120,000 tested, under 10 active; inhibition (IP1 accumulation), % at 46.1 µM; active = well fitted curve in the direction sought with a large enough effect in the signal ratio, not every such curve was filed as active; inconclusive = small, poorly fitted or top-dose-only effect, or a change in a side signal; inactive = no such curve, though single readings can be large or run the other way; the % refers to the signal ratio;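 also: cells stimulated with carbachol in lithium chloride buffer; higher means more IMPase inhibition seen as more IP1 and lower FRET ratio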
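Seeded CHO-M1 cells were dosed with compound at up to 46 uM, stimulated with carbachol for 30 min, then lysed in IP-One detection reagents. Higher IP1 lowers the TR-FRET signal.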
IMPase Li inh = qHTS Assay for Identifying the Cell-Membrane Permeable IMPase Inhibitors: Potentiation with Lithium | CHO-M1 cells, IP1 TR-FRET (IP-One), carbachol + lithium | 210,000 tested, 0.35% active | AID 1457, 2008 | Potency, µM (highest dose often 59.4 µM), most hits filed as inhibitors; active = well fitted curve in the direction sought with a large enough effect; inconclusive = small, poorly fitted or top-dose-only effect, or another doubt; inactive = no such curve, though single readings can be large; an effect the other way counts as inactive or inconclusive;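 also: IP1 builds up when IMPase is blocked and the TR-FRET signal falls; nearly all actives have a fitted effect of over 50% in size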
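Readout is a homogeneous TR-FRET IP1 immunoassay (Ex 320, Em 665 and 620), where raised cytosolic IP1 lowers signal. Cells were CHO-M1 treated 30 min at 37C with test compounds plus a little lithium; AC50 values came from Hill-equation fitting.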
HPGD inh = qHTS Assay for Inhibitors of HPGD (15-Hydroxyprostaglandin Dehydrogenase); 15-hydroxyprostaglandin dehydrogenase [NAD(+)] (Homo sapiens), P15428; purified HPGD, NADH fluorescence kinetic, PGE2 substrate; Potency, µM, actives largely listed as inhibitors; 150,000 tested, 4.3% active
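20 nM HPGD preincubated 15 min at room temperature with compound in 50 mM Tris-HCl pH 8, 0.01% Tween 20. Started with 1 mM NAD+ and 30 uM prostaglandin E2; NADH fluorescence (360/450 nm) read 5 times over 30-s intervals, last minus first.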
ALOX12 inhib = qHTS Assay for Inhibitors of 12-hLO (12-human lipoxygenase); Polyunsaturated fatty acid lipoxygenase ALOX12 (Homo sapiens), P18054; purified 12-hLO, xylenol orange hydroperoxide absorbance; Potency, µM (doses to about 57.1 µM), most hits filed as inhibitors; 150,000 tested, 0.12% active; active = well fitted curve in the direction sought with a large enough effect; inconclusive = small, poorly fitted or top-dose-only effect, or another doubt; inactive = no such curve, though single readings can be large; an effect the other way counts as inactive or inconclusive; also: nearly all actives have a fitted effect of over 55% in size
Target sequence (P18054 whole entry, looked up): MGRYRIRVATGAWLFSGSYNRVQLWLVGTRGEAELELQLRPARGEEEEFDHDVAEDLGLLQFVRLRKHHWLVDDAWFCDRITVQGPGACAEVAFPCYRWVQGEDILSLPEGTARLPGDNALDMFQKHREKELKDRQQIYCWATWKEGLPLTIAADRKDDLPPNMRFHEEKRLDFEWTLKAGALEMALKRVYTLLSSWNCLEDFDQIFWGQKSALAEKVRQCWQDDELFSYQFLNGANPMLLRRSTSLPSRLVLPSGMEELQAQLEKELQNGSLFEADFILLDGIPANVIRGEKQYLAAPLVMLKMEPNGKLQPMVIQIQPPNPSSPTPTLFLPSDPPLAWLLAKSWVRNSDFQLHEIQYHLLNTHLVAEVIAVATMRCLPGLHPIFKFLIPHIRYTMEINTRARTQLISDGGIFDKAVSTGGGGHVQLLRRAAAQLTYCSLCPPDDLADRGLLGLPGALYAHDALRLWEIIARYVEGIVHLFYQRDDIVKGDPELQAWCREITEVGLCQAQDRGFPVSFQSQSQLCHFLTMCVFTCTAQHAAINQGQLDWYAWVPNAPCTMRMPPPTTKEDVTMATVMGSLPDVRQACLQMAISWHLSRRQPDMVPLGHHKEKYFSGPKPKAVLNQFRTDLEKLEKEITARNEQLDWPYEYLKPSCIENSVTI
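Xylenol orange chromogenic assay: hydroperoxide from 12hLO oxidises Fe(II), giving red-shifted Fe(III)-XO absorbance. Conditions: 150 nM enzyme, 40 uM arachidonic acid, 25 mM Hepes pH 7.0, 0.01% Triton X-100, 30 min, room temperature.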
ALDH1A1 block = qHTS Assay for Inhibitors of Aldehyde Dehydrogenase 1 (ALDH1A1). 220,000 tested, 7.3% active. Aldehyde dehydrogenase 1A1 (Homo sapiens), P00352. Purified ALDH1A1, NADH fluorescence, propionaldehyde substrate. Potency, µM (highest dose often 75.3 µM), usual class: inhibitors
PNC inhibitor = High Content Assay for Compounds that inhibit the Assembly of the Perinucleolar Compartment; activity change (PNC), negative = inhibition, % at 10 µM; 140,000 tested, 3.1% active; PC3M PTB-GFP, PNC prevalence imaging, 16 h; active compounds read low;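 active = readout at or below -70, meaning at least 70% loss of cells showing the perinucleolar compartment, a nuclear body marking cancer cells; inconclusive = readout between -30 and a set limit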
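PC3M cells stably expressing PTB-GFP, 750–1000 cells/well, treated 16 h at 37 °C with compound (23 nl of library stock), in duplicate. After paraformaldehyde fixation and Hoechst stain, imaged at 20x; PNC prevalence scored by image analysis.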
Hits are given with their value; - = inactive; ? = inconclusive; . = not tested or not shown; ! = a repeat was not active; [ ] = remark or other dose. Hits are enriched below; roughly 11% of the tested compounds scored in any of these assays. Unless noted, calls follow the shape of the dose curve; as a rule, active = well fitted inhibition curve with a large enough effect (not every such curve was filed as active); inconclusive = small, poorly fitted or top-dose-only effect, or another doubt; inactive = no such curve, though single readings can be large or run the other way.

SMILES	IMPase cell inh	IMPase Li inh	HPGD inh	ALOX12 inhib	ALDH1A1 block	PNC inhibitor
C/C=C/C1Oc2ccc(OC)cc2N2C(=O)C(C)C(OCOC)C12 (stereo unspecified)	.	.	.	.	-[13.5 µM]	.
CCOc1ccc(C(C)(C)C)cc1S(=O)(=O)N1CCOCC1	-	-	-	-	3.16µM	-97.4
CN(CCOc1ccc(C[C@H](Nc2ccccc2C(=O)c2ccccc2)C(=O)O)cc1)c1ccccn1	-	-	-	-	-	.
CN(C)c1ccc(NC(=O)CSc2nc3ccccc3c(=O)n2C2CCCCC2)cc1	-	-	-	-	7.1µM	-
Cc1cccc(CSCCNC(=O)CN(c2ccccc2)S(=O)(=O)N(C)C)c1	-	.	.	.	.	.
C=CCOC(=O)C1=C(C)OC(N)=C(C#N)C1c1ccc2c(c1)OCO2 (stereo unspecified)	-	-	?	-	?	-
COc1ccc(N=CC2=C(O)CCCC2=O)cc1	-	-	-	-	?	?
O=C(CCl)Nc1ccc(N=Nc2ccccc2)cc1	.	-	-	-	0.398µM	-121.9
O=C(C1CCN(S(=O)(=O)N2CCC3(CC2)OCCO3)CC1)N1CCCCC1	.	-	15.8µM	-	-	-
N#Cc1cccc(C(c2nnnn2C2CCCC2)N2CCC(Cc3ccccc3)CC2)c1 (stereo unspecified)	-	-	-	-	-	-100
Cc1ccc(S(=O)(=O)NCCCCCC(=O)NC(C)(C)CO)cc1	-	-	-	-	7.9µM	?
CCCCC/C=C\C[C@@H](O)/C=C/C=C\CCC(=O)O	.	-	-	-	-	.
COc1ccc(-c2cc(C(F)(F)F)nc(SCC(=O)NCc3ccc(OC)c(OC)c3)n2)cc1	-	.	.	.	.	.
COc1ccccc1O	.	-	-	-	-	.
CC(C)(C)c1cc(CN(CCO)CCO)cc(C(C)(C)C)c1O	-	-	25µM	-	2.5µM	?
Cc1ccccc1Nc1nc(-c2sc(NC(=O)c3ccccc3)nc2C)cs1	-	-	?	-	20µM	-
S=C(Nc1ccc(Oc2ccc(NC(=S)NC3CCCCC3)cc2)cc1)NC1CCCCC1	.	-	-	1.3µM	-	?
O=C(C1CC1)N1CCN(c2ccnc3cc(Cl)ccc23)CC1	.	-	.	.	-	.
N#Cc1ccccc1NC(=O)CSc1nc(-c2ccccc2)cc(C(F)(F)F)c1C#N	-	.	.	.	.	.
CCc1ccc(C2c3c(oc4cc(C)c(C)cc4c3=O)C(=O)N2c2nc(C)c(C(=O)OC)s2)cc1 (stereo unspecified)	-	.	.	.	.	.
O=C1CCCC(C(C(=O)OCc2ccccc2)C(=O)OCc2ccccc2)C1 (stereo unspecified)	.	-	-	.	-	.
C[C@@H]1Cc2ccccc2N1NC(=O)c1ccc(Cl)c(S(N)=O)c1 (stereo partly specified)	-	-	-	-	7.94µM	.
N#CSCC(=O)c1cccc2ccccc12	.	-	?	-	1.58µM	-
O=C(c1cnn2c(C(F)(F)F)cc(-c3ccc4c(c3)OCO4)nc12)N1CCCCC1	-	-	2.8µM	-	-	-
CCOC(=O)C1=C(C)NC(=S)NC1c1ccc(C)s1 (stereo unspecified)	.	-	.	.	2.5µM	.
SMILES	IMPase cell inh	IMPase Li inh	HPGD inh	ALOX12 inhib	ALDH1A1 block	PNC inhibitor
CCOC(=O)c1c(C)[nH]c(C2=NNC(=Nc3ccc(OCC)cc3)SC2)c1C	.	-	-	-	?	-
COc1ccc(C=NCC2OCCc3ccccc32)cc1OC (stereo unspecified)	.	-	-	-	?	?
COc1ccc(OC)c(NC(=O)c2cc3n(n2)C(C(F)(F)F)CC(c2ccc4c(c2)OCO4)N3)c1 (stereo unspecified)	-	-	-	-	-	-
O=C1N/C(=N/NC(=O)c2cccc3ccccc23)S/C1=C\c1ccccc1OCc1ccccc1	-	-	-	-	-	-
CCOc1ccccc1NC(=O)COC(=O)Cc1ccc(-c2ccccc2)cc1	?	-	-	-	?	-
CC(=O)c1cccc(NC(=O)COC(=O)c2cccc(N3C(=O)c4ccccc4C3=O)c2)c1	.	-	-	-	14µM	-
COC(=O)c1ccc(NC(=O)CSc2nnc(-c3ccncc3)n2N)cc1	?	-	-	-	25µM	-
CC1(C(=O)NCc2ccccn2)C=CCN1C(=O)c1ccccc1 (stereo unspecified)	.	-	-	-	-	-119
COCCn1c(=O)c(-c2ccc(Cl)cc2)nc2cnc(N3CCNCC3)nc21	.	-	.	.	?	.
COc1cccc(Nc2ncc3nc(CCc4ccccc4)c(=O)n(C4CC4)c3n2)c1	.	-	-	-	-	.
CCCc1[nH][nH]c(=O)c1C(c1ccc(Br)cc1)C(C#N)C#N (stereo unspecified)	-	-	20µM	-	?	-
Cc1nc(-c2ccccc2)sc1C(=O)NN	.	-	.	.	4.47µM	.
CCCc1cc(=O)[nH]c(SCC(=O)Nc2ccc3c(c2)CCC3)n1	.	-	.	.	-	.
CC(=O)NCc1ccc(C(=O)CCl)s1	.	-	.	.	0.141µM	.
CC(C)(C)C(=O)[C@H]([C@@H](c1ccccc1)N1CCOCC1)N1CCOCC1	.	.	.	-[11.4 µM]	.	.
CCOc1ccc(-c2csc(/C(C#N)=C\c3ccc(O)c([N+](=O)[O-])c3)n2)cc1	.	-	3.16µM	-	-	?
C=CCOc1cccc(C2C(C(=O)c3ccco3)=C(O)C(=O)N2CCN2CCOCC2)c1 (stereo unspecified)	-	-	-	-	25µM	-
CCOc1ccc(C=NC23CN4CN(CN(C4)C2)C3)cc1	-	-	-	-	20µM	-
CC(C)CN1C(=O)c2ccc(NC(=O)c3cccs3)cc2C1=O	-	-	?	-	?	?
COc1ccc(NC(=O)CSc2ccc(NC(C)=O)cc2)cc1S(=O)(=O)N1CCCCC1	.	-	-	-	-	?
COc1ccc(-c2nnc(SCC(=O)Nc3c(C)cccc3C)nc2-c2ccc(OC)cc2)cc1	-	.	.	.	.	.
CC1(C)N([O-])C2=C(c3ccccc3C2=O)[N+](=O)C1(C)C	-	-	-	-	-	-
COc1ccc(N/C(C)=C2/C(=O)C(=O)N(CCO)C2c2ccc([N+](=O)[O-])cc2)cc1 (stereo unspecified)	-	-	-	-	11.2µM	?
Cc1nn(-c2ccccc2)c(C)c1/C=N/NC(=O)c1cc(-c2ccc(Br)s2)[nH]n1	-	-	?	-	?	-
C/C(=C\C[Si](C)(C)C)CCC=O	.	-	?	.	-	.
COc1cccc(-n2nnnc2SCC(=O)Nc2ccc(C(C)=O)cc2)c1	?	-	-	-	-	-
CCCc1cc(=O)[nH]c(SCC(=O)Nc2ccc(OC(F)F)cc2)n1	-	-	-	-	-	-94
CNc1ncnc2ccc(-c3ccc4c(c3)OCO4)cc12	.	-	.	.	-	.
Cc1ccc(NC(=O)CNC2CCS(=O)(=O)C2)cc1C (stereo unspecified)	.	-	.	.	15.8µM	.

Screening results deposited in PubChem BioAssay by National Center for Advancing Translational Sciences (NCATS).
